We go through five compounds from PubChem BioAssay (NCATS).

The nature of experiment [1]: Primary qHTS for Huh7 cytotoxicity: counterscreen for inhibitors of MERS-S pseudotyped particle cell entry (AID 1479147). Conditions: outcome: dose series up to 57.1 µM unless noted. (In general: qHTS replaces the single test concentration by a dilution series.)
Experiment [2] can be described thus: Primary qHTS for inhibitors of MERS-S pseudo-typed particle cell entry (AID 1479149). For activity change, negative = inhibition: % is set by controls: 0 for no effect and ±100 for the full control effect. Note: nearly all actives have a fitted effect of over 60% in size. The following applies: outcome: dose series up to 57.1 µM unless noted.
A short description of experiment [3]: Primary qHTS for Vero E6 cytotoxicity: counterscreen for inhibitors of SARS-S pseudo-typed particle cell entry (AID 1479150). Conditions: outcome: dose series up to 57.1 µM unless noted.
Experiment [4] addresses Cytochrome P450 2D6 (Homo sapiens) (UniProt P10635). The experiment can be described thus: Cytochrome P450 family 2 subfamily D member 6 (CYP2D6) small molecule antagonists: luciferase biochemical (cell-free) qHTS assay (AID 1645840; active = well fitted curve in the direction sought with a large enough effect in the repeat runs; an effect the other way counts as inactive or inconclusive; note: potency is the fitted concentration of half-maximal effect; nearly all actives have a fitted effect of over 55% in size). The procedure, abridged:
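P450-Glo luminescent screen: recombinant CYP2D6 enzyme–proluciferin substrate mix preincubated with compound 10 min at room temperature, then NADPH regeneration added for 1 h at room temperature. Detection reagent added for 20 min; luciferin light read as relative luminescence units.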

In experiment [5] the target is Glutathione peroxidase 1 (Homo sapiens) (UniProt P07203). As to the kind of experiment: Primary qHTS Assay for Inhibitors of Recombinant Selenoprotein Glutathione Peroxidase 1 (GPX1) (AID 1845191; active = well fitted curve in the direction sought with a large enough effect; an effect the other way counts as inactive or inconclusive; note: nearly all actives have a fitted effect of over 65% in size). The procedure, abridged: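 GR-coupled assay: compounds preincubated 30 min at room temperature with GPX1, then reaction started with CHP; final 10 nM GPX1, 1 mM GSH, 0.5 mM CHP, 0.5 mM NADPH, 100 nM GR, 0.01% BSA, pH 7.5 Tris buffer. NADPH fluorescence (340/450 nm) read at 0 and 15 min.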

Experiment [6] deals with Phospholipid hydroperoxide glutathione peroxidase GPX4 (Homo sapiens) (UniProt P36969). As to the kind of experiment: Primary qHTS Assay for Inhibitors of Recombinant Selenoprotein Glutathione Peroxidase 4 (GPX4) (AID 1845192; active = well fitted curve in the direction sought with a large enough effect; an effect the other way counts as inactive or inconclusive; note: nearly all actives have a fitted effect of over 65% in size). The procedure, abridged:
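GR-coupled assay: recombinant GPX4 preincubated 30 min with compound at room temperature; final 200 nM GPX4, 1 mM GSH, 0.5 mM cumene hydroperoxide, 0.5 mM NADPH, 100 nM GR, 0.01% BSA, pH 7.5 Tris. NADPH fluorescence (340/450 nm) read at 0 and 15 min.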

Experiment [7] can be described thus: qHTS Assay for Lipid Storage Modulators (AID 1519). For activity change, negative = inhibition: % is set by controls: 0 for no effect and ±100 for the full control effect. The following applies: Drosophila S3 cells, BODIPY lipid droplet/cell ratio, laser cytometry, cells loaded with oleic acid; for activity change, negative = inhibition: at 57.5 µM (top of the series). The procedure, abridged: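 Cells seeded at 5,000 per well were treated with compounds over a concentration series and loaded with oleic acid (400 uM, as added). Lipid droplet fluorescence (488 nm excitation, 500-530 nm channel) was read by laser-scanning cytometry and normalized to 20 uM Triacsin C.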

Experiment [8] concerns the target Ubiquitin carboxyl-terminal hydrolase 1 (Homo sapiens) (UniProt O94782). As to the kind of experiment: Inhibitors of USP1/UAF1: Pilot qHTS (AID 504865; active = well fitted curve in the direction sought with a large enough effect; an effect the other way counts as inactive or inconclusive;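 note: rhodamine fluorescence freed from ubiquitin-rhodamine substrate followed over time; top concentration of the series differs between compounds; % is set by controls: 0 for no effect and ±100 for the full control effect; nearly all actives have a fitted effect of over 35% in size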). The procedure, abridged: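 Enzyme-free wells gave the negative control, while test wells held 1nM USP1/UAF1 preincubated with compound for 15 min at room temperature. Ub-Rho at 150nM final started the reaction, and fluorescence at 480/540 nm was recorded kinetically.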

For experiment [9], the target named is Bile acid receptor (Homo sapiens) (UniProt Q96RI1). As to the kind of experiment: qHTS assay for small molecule agonists of farnesoid X receptor signaling (AID 588527).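 Note: 0% = vehicle basal and 100% = reference agonist.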 The following applies: HEK293T FXR-UAS-bla, beta-lactamase ratio, 16 h; stronger effect = higher value. An outline of the steps: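 Agonist-mode beta-lactamase reporter in GeneBLAzer FXR-UAS-bla HEK293T cells, titration up to 92 uM, 16 h exposure at 37 C, CCF4 fluorescence. Response scaled to DMSO (0%) and 100 uM chenodeoxycholic acid (100%), then Hill-fitted for EC50 and efficacy.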

The target in experiment [10] is Peroxisome proliferator-activated receptor delta (Homo sapiens) (UniProt Q03181). The experiment can be described thus: qHTS assay for small molecule agonists of peroxisome proliferator-activated receptor delta signaling (AID 588534).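 Note: 0% = DMSO basal wells and 100% = positive control agonist at 10 µM.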 The procedure, abridged:
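Cell-based beta-lactamase reporter assay run in agonist mode: cells seeded and incubated 5 hrs at 37 C, compounds added and incubated 18 hrs at 37 C. CCF4 dye fluorescence read after 2 hrs at RT; EC50 and efficacy from Hill fits.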

Experiment [11] addresses Peroxisome proliferator-activated receptor gamma (Homo sapiens) (UniProt P37231). The experiment can be described thus: qHTS assay for small molecule agonists of peroxisome proliferator-activated receptor gamma signaling (AID 588536; active = well fitted curve in the direction sought with a large enough effect in the signal ratio, with a control signal flat, not every such curve was filed as active; the % refers to the signal ratio;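 note: 0% = DMSO basal wells and 100% = rosiglitazone at 2 µM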). The procedure, abridged:
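Ratiometric blue/green fluorescence (405 nm excitation; 460 and 530 nm emission) from CCF4-loaded HEK293 reporter cells serves as signal. Exposure to test compounds lasts 16 h at 37 C in medium containing 1% charcoal/dextran-treated serum.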

The nature of experiment [12]: S16 Schwann cell PMP22 intronic element firefly luciferase assay (AID 624032; active = well fitted curve in the direction sought with a large enough effect; an effect the other way counts as inactive or inconclusive; note: potency is the fitted concentration of half-maximal effect; nearly all actives have a fitted effect of over 30% in size). An outline of the steps:
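Rat S16 Schwann cells stably carrying firefly luciferase driven by a PMP22 intronic element, in 10% FBS, treated 24 h at 37 C. ONE-Glo luminescence normalized to PTC124 control and DMSO (0%); curves classed by r2, magnitude and activity.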

Experiment [13] in a line: qHTS assay for small molecule agonists of the antioxidant response element (ARE) signaling pathway (AID 651741; active = well fitted activation curve with a large enough effect in the signal ratio; the % refers to the signal ratio; note: potency is the fitted concentration of half-maximal effect). The procedure, abridged: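 HepG2 ARE-bla cells plated at 2,000 cells/well and incubated 5 h at 37 C/5% CO2 received 23 nL compound in DMSO. After 16 h at 37 C, LiveBLAzer B/G FRET substrate was applied for 2 h at room temperature and fluorescence read.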
Experiment [14] in a line: qHTS assay for small molecule agonists of the antioxidant response element (ARE) signaling pathway measured by Nrf2-dependant transcriptional activity (AID 720636; active = well fitted curve in the direction sought with a large enough effect in the repeat runs; an effect the other way counts as inactive or inconclusive;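 note: HepG2 cells with an ARE-driven luciferase reporter; % of control where 0% means no effect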). The procedure, abridged: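 ONE-Glo luminescence, read 30 min after reagent addition at room temperature, reflected ARE reporter activity in HepG2 cells that had been incubated with compound for 16 hr at 37 C in 1% dialyzed FBS.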

Experiment [15] is described as follows: Cytotoxicity counterscreen for inhibitors of SARS-CoV-2 cell entry (AID 1645845). Note: nearly all actives have a fitted effect of over 50% in size. The following applies: outcome: dose series up to 57.1 µM unless noted. The procedure, abridged:
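HEK293-ACE2 cells (Expi293F stably expressing human ACE2) seeded overnight, then compound for 1 h plus 48 h at 37C. Viability as ATP content by luminescence; normalized to wells with cells and media-only wells.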
In general terms: The purpose of a counterscreen is to sort out artefacts and off-target activity.

A short description of experiment [16]: Primary qHTS to identify inhibitors of SARS-CoV-2 cell entry (AID 1645846). Note: nearly all actives have a fitted effect of over 45% in size. The following applies: SARS-CoV-2 pseudovirus cell entry assay, luminescence; activity change, negative = inhibition: at 57.1 µM (top of the series) unless noted. The procedure, abridged:
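Using luciferase-reporting pseudoviruses carrying Wuhan-Hu-1 spike, the screen tracks entry into stably ACE2-expressing cells over 48 hr. Activity is expressed relative to spike particles versus particles lacking any fusion protein.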

The target of experiment [17] is Cytochrome P450 3A4 (Homo sapiens) (UniProt P08684). The experiment can be described thus: qHTS Assay for Inhibitors and Substrates of Cytochrome P450 3A4 (AID 884; active = well fitted curve in the direction sought with a large enough effect; an effect the other way counts as inactive or inconclusive; note: % is set by controls: 0 for no effect and ±100 for the full control effect; nearly all actives have a fitted effect of over 50% in size). An outline of the steps:
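20 nM human CYP3A4 with 25 uM Luciferin-PPXE (at KM) in 200 mM KPO4, preincubated 10 min with compound; NADPH regeneration started a 60 min RT reaction. Luciferin detected by luminescence, normalized to 57 uM ketoconazole as full inhibition.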

The nature of experiment [18]: Confirmation and Secondary Assay for Modulators of Hemoglobin Beta Chain Splicing at IVS2 654 locus (AID 910; active = well fitted curve in the direction sought with a large enough effect; an effect the other way counts as inactive or inconclusive;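 note: HeLa cells stably carrying EGFP split by mutant beta-globin IVS2-654 intron; % of control where 0% means no effect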). The procedure, abridged:
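HeLa cells stably expressing EGFP interrupted by β-globin IVS2-654 intron, seeded overnight in Opti-MEM/2% FCS, then treated 2 days at 37 °C. Restored splicing read as total peak GFP intensity per well by laser scanning cytometry (488 nm excitation, 500–520 nm emission); 500 nM antisense PNA as control.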

Experiment [19] can be described thus: Confirmation and Secondary Assay for Modulators of Hemoglobin Beta Chain Splicing at IVS2 705 locus (AID 930; active = well fitted curve in the direction sought with a large enough effect; an effect the other way counts as inactive or inconclusive;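 note: HeLa cells stably expressing the EGFP-705 splicing reporter; GFP fluorescence per well restored by corrected splicing of the IVS2-705 intron in EGFP; % of control where 0% means no effect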). The procedure, abridged: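 Secondary splice-site specificity test uses HeLa expressing CMV-driven EGFP interrupted by IVS2-705; cells were treated 2 days at 37C with 500 nM antisense PNA as positive control.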
The mark [20] stands for this setting: measured here: cell count channel max response.
Setting [21] is: measured here: lipid channel max response.

Several values for one entry are separate records, joined by “and”; a condition that tells them apart may be missing. Equal values may be shown once. Results filed as inconclusive are left out. Activity calls are given as the source filed them. Unless noted, calls come from the whole dose curve.

Sequence of Peroxisome proliferator-activated receptor delta (Homo sapiens) (Q03181 whole entry, looked up): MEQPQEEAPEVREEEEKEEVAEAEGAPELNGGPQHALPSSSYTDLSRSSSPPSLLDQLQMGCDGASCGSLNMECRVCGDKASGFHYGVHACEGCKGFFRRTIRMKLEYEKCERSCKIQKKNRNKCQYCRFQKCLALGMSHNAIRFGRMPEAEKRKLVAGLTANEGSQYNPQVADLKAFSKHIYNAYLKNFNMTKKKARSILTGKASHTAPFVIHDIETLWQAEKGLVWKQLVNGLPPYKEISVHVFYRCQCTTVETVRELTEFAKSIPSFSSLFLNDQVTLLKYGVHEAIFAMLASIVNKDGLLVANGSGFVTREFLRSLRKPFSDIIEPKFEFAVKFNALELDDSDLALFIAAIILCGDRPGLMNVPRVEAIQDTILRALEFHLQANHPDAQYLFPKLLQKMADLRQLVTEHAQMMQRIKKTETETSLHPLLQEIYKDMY
Sequence of Bile acid receptor (Homo sapiens) (Q96RI1 whole entry, looked up): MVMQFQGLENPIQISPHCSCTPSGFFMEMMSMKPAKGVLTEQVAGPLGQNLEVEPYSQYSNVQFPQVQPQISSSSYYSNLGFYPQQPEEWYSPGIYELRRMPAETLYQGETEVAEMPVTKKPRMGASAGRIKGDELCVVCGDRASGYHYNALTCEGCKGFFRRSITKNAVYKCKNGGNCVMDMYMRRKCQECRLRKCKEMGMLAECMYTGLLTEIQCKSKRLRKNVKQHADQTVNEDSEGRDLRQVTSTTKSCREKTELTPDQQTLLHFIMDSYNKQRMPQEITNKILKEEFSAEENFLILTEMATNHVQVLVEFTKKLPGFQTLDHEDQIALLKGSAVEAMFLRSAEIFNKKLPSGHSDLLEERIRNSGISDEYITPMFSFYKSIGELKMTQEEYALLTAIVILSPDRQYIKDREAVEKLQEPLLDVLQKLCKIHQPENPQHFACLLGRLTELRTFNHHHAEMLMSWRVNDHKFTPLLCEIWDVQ
Sequence of Glutathione peroxidase 1 (Homo sapiens) (P07203 whole entry, looked up): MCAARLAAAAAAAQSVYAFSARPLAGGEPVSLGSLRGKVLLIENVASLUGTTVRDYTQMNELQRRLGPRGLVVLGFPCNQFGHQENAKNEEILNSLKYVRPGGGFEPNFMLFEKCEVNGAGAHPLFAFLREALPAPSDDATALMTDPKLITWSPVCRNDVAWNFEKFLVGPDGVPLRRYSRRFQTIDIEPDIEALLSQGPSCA
Sequence of Peroxisome proliferator-activated receptor gamma (Homo sapiens) (P37231 whole entry, looked up): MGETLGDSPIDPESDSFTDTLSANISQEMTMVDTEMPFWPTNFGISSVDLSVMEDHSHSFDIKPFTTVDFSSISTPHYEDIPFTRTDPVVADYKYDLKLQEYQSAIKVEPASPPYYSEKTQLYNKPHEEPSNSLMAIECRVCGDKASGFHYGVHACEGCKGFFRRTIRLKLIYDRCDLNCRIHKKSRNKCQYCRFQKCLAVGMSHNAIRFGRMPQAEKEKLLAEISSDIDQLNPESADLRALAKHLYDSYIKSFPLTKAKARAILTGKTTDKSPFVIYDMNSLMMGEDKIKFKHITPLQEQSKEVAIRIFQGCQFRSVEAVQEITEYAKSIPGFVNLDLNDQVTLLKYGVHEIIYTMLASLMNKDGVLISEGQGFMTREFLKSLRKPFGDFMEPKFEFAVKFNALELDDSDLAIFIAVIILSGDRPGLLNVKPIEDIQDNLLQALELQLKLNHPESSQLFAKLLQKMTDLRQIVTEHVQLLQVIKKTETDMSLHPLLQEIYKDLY
Sequence of Phospholipid hydroperoxide glutathione peroxidase GPX4 (Homo sapiens) (P36969 whole entry, looked up): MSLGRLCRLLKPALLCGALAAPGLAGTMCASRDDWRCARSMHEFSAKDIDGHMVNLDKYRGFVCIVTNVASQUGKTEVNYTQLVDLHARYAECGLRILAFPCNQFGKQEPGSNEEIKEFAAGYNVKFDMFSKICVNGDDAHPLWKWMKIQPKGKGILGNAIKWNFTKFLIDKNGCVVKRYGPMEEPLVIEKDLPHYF
Sequence of Cytochrome P450 3A4 (Homo sapiens) (P08684 whole entry, looked up): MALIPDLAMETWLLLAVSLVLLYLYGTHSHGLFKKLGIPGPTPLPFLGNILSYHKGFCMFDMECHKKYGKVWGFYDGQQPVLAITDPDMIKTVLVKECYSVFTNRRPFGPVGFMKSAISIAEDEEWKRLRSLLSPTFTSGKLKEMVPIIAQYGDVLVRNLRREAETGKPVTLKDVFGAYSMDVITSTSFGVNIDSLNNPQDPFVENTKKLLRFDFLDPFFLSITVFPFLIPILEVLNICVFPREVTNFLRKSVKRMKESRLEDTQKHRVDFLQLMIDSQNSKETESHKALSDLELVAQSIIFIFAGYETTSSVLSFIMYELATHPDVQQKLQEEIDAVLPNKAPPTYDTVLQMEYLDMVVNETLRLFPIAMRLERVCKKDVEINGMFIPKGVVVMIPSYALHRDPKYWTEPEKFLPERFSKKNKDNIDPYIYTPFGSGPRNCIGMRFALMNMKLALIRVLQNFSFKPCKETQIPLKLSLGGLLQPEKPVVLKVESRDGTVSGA
Sequence of Ubiquitin carboxyl-terminal hydrolase 1 (Homo sapiens) (O94782 whole entry, looked up): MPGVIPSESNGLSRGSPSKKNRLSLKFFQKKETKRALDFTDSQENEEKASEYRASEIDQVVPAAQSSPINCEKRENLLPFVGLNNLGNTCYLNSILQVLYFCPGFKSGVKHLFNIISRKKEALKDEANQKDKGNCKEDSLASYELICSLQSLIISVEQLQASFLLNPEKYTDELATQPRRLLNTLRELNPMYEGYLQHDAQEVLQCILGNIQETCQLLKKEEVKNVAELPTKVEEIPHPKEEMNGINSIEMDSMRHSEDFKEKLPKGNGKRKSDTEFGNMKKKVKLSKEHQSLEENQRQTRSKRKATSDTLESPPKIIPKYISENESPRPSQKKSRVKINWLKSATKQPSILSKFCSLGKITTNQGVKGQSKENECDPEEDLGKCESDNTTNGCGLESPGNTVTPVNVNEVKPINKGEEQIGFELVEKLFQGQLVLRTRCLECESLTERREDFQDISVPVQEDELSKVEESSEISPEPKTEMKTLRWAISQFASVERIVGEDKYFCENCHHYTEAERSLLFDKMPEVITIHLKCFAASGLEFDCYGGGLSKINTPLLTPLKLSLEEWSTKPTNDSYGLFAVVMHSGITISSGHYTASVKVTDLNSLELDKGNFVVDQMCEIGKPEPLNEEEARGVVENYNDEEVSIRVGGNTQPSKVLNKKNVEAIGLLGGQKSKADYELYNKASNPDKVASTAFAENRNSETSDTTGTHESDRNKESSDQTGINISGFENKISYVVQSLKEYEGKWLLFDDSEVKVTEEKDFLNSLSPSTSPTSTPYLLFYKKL
Sequence of Cytochrome P450 2D6 (Homo sapiens) (P10635 whole entry, looked up): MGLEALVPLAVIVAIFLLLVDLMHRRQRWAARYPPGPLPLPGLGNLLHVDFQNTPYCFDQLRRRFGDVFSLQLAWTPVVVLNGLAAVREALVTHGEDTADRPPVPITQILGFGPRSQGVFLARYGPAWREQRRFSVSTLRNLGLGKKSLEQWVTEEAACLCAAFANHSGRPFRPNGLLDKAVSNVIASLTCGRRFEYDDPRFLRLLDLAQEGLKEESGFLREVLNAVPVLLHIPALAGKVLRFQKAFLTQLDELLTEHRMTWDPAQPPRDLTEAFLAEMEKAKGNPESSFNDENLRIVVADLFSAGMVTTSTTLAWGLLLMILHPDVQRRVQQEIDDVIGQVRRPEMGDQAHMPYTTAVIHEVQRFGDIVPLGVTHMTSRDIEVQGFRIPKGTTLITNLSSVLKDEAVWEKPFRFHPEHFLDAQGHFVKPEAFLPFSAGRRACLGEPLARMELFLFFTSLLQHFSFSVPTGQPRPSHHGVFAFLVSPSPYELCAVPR

With `C[C@@]12CCCCC[C@@H](Cc3ccc(O)cc31)[C@H]2N`, the Potency result in experiment [1], in [2], in [3], in [5] and in experiment [6] was “inactive” each time. In addition, the Potency in experiment [4] is 16.9 µM (active).
As for `COc1cc(CNC(=O)CCCC/C=C/C(C)C)ccc1O`, the activity change, negative = inhibition in [7] was -5.1% (inactive) and 0.692% (inactive); in [16] it was -28.1% and -35.9%. The max response was -0.801% and 21.3% in [7] (setting [20]); -2.34% and 21.8% in [7] (setting [21]). Moreover, the Potency entry in [8], in experiment [1], in [2], in [3] and in experiment [15] was “inactive” in each case. The activation in [9] is -2.84% (inactive) and 4.77% (inactive). The outcome in experiment [10], in [11] and in experiment [14] was inactive. The Potency was 9.07 µM (active) in experiment [12] and 42.2 µM (active) in experiment [13].
With `C=CC(=O)N1CCCC(n2nc(-c3ccc(Oc4ccccc4)cc3)c3c(N)ncnc32)C1` (centres undefined), the Potency result in experiment [1], in experiment [2] and in experiment [3] was “inactive” throughout.
For the compound `CNC(C)C(O)c1ccccc1` (centres undefined), the Potency entry in [17], in experiment [18], in experiment [19], in experiment [1], in [2] and in experiment [3] was “inactive” throughout. Also, the Potency result in [15] and in [5] was “inactive” each time. Also, the activity change, negative = inhibition is 8.05% (inactive) in experiment [7] and -30.3% in experiment [16]. Also, the max response in experiment [7] (setting [20]) amounted to 10.2%; in experiment [7] (setting [21]), 21.8%.
`O=C(O)c1cc(O)c2c(c1)[C@H]([C@H]1c3cc(C(=O)O)cc(O)c3C(=O)c3c(O[C@@H]4O[C@H](CO)[C@@H](O)[C@H](O)[C@H]4O)cccc31)c1cccc(O[C@@H]3O[C@H](CO)[C@@H](O)[C@H](O)[C@H]3O)c1C2=O`: the Potency entry in [1], in [2] and in experiment [3] was “inactive” throughout.
